According to PubChem BioAssay AID1240 (Sanford-Burnham Center for Chemical Genomics, 2008):
Hit rate of the full screen: of about 50,000 compounds, about 800 (1.6%) showed an effect of 50% or more. The full list was thinned out, with strong results kept by preference.

What follows are compounds tested against Bcl-2-like protein 10 (Homo sapiens) (UniProt Q9HD36) (assay: Phenotype converters, Bcl-B/TR3 peptide binding displacement, primary biochemical FP (AID 1240;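 note: 0% = Bcl-B with tracer peptide and DMSO and 100% = tracer peptide lacking Bcl-B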)). Details: GST-Bcl-B / FITC-TR3 peptide fluorescence polarization; stronger effect = higher value; compound at 3.75 mg/L.
Bcl-2-like protein 10 (Homo sapiens), sequence (Q9HD36 whole entry, looked up): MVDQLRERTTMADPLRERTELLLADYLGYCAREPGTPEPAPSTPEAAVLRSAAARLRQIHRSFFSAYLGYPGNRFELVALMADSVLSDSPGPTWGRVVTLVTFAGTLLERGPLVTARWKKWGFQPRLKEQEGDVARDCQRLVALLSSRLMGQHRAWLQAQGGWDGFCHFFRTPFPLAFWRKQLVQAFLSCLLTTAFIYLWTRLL

Compared with `C=C1CC(C)OC(c2ccccc2O)C1` (stereo not given), `CC1=C(C(=O)OCC(F)(F)F)C(c2ccccc2)NC(=O)N1` (stereo not given) is higher in displacement: -4.4% for the first, 7.2% for the second.

Compared with `O=C1CC(Nc2ccc(F)cc2)C(=O)N1c1ccccc1C(F)(F)F` (stereo not given), `COc1ccc(C2CC(c3ccc(F)cc3)=NN2c2ccccc2F)cc1OC` (stereo not given) is lower in displacement: 1.1% for the first, -4.3% for the second.

First: C=CCNC(=O)CN(c1ccc(OC)cc1)S(C)(=O)=O
Second: COc1ccc(NC(=O)CN(c2cc(OC)ccc2OC)S(C)(=O)=O)cc1
The displacement of the first is lower: 1.7% for the first, 13.1% for the second.

First: COc1cc(C(=O)Nc2ccc(Br)cc2C(=O)c2cc(OC)c(OC)c(OC)c2)cc(OC)c1OC
Second: COc1cc(C(=O)c2cc(Br)ccc2NC(=O)COc2ccc(C)cc2)cc(OC)c1OC
The displacement of the first is higher: 22.3% for the first, 17.2% for the second.

Compared with `COc1cc(C(=O)c2cc(Br)ccc2NC(=O)COc2ccccc2)cc(OC)c1OC`, `CCOC(=O)C1=CN(c2ccc(F)cc2)C=C(C(=O)OCC)C1c1cc(OC)c(OC)c(OC)c1` is lower in displacement: 57.3% for the first, -2.3% for the second.

Compared with `COc1cc(CN2CCN(Cc3ccccn3)CC2)cc(OC)c1OC`, `COc1cc(C(=S)N2CCOCC2)cc(OC)c1OC(=O)c1cccc([N+](=O)[O-])c1` is higher in displacement: -5.1% for the first, 70.4% for the second.

Going from `CCOC(=O)C(Cc1cc(C)c(CC(C(=O)OCC)C(=O)OCC)cc1C)C(=O)OCC` to `CCOC(=O)c1c(-c2ccc(OC)cc2)csc1NC(=O)c1cccc([N+](=O)[O-])c1`, the displacement rises from -8.7% to 12.6%.

Going from `CC(=O)N/N=C/c1cc(C)n(-c2ccc(Cl)cc2Cl)c1C` to `O=C(COc1ccc(Cl)cc1Cl)Nc1ccc(Br)c(Cl)c1`, the displacement rises from -7.1% to -5.5%.

Going from `CCOc1ccc(-c2csc(-c3cc4ccccc4oc3=O)n2)cc1` to `Cc1ccc(-c2csc(-c3cc4ccccc4oc3=O)n2)cc1`, the displacement rises from -2.8% to 154%.

Going from `COc1cccc2cc(-c3nc(-c4ccccc4)cs3)c(=O)oc12` to `COc1cccc(-c2csc(-c3cc4cccc(OC)c4oc3=O)n2)c1`, the displacement falls from 7.8% to -23.1%.

First: COc1cccc2cc(-c3nc(-c4ccc(Cl)c(Cl)c4)cs3)c(=O)oc12
Second: COc1cccc2cc(-c3nc(-c4ccc(Cl)cc4Cl)cs3)c(=O)oc12
The displacement of the first is higher: 0.1% for the first, -11.5% for the second.

Compared with `O=c1oc2ccccc2cc1-c1nc(-c2ccc(Cl)c(Cl)c2)cs1`, `COc1ccc(-c2csc(-c3cc4cc(Cl)cc(Cl)c4oc3=O)n2)cc1` is higher in displacement: 61.2% for the first, 75% for the second.

Compared with `O=c1oc2cc(O)c([N+](=O)[O-])cc2cc1-c1csc(-c2ccc(Cl)cc2)n1`, `Cc1ccc(-c2nc(-c3cc4cc([N+](=O)[O-])c(O)cc4oc3=O)cs2)cc1` is higher in displacement: -11.3% for the first, -4.8% for the second.

First: O=c1oc2cc(O)c([N+](=O)[O-])cc2cc1-c1csc(-c2cc3ccccc3oc2=O)n1
Second: Cc1ccc(-c2csc(-c3cc4cc([N+](=O)[O-])ccc4oc3=O)n2)cc1
The displacement of the first is lower: -10% for the first, -7.9% for the second.

Going from `COc1cccc2cc(-c3nc(-c4ccc(C)c(C)c4)cs3)c(=O)oc12` to `CCc1ccc(-c2csc(-c3cc4cccc(OC)c4oc3=O)n2)cc1`, the displacement falls from 80.5% to -23.6%.

First: O=c1oc2cc(O)ccc2cc1-c1csc(-c2ccc(-c3ccccc3)cc2)n1
Second: O=C(CSc1nc2ccccc2s1)c1ccc2ccccc2c1
The displacement of the first is higher: 116% for the first, 11.9% for the second.

Compared with `Cc1cc(/C=C2\SC(=O)NC2=O)c(C)n1C1CCCCC1`, `Cc1cccc(N2C(=O)S/C(=C/c3cccc([N+](=O)[O-])c3)C2=O)c1` is higher in displacement: 8.2% for the first, 14.3% for the second.

Going from `Cc1ccc(OCc2nc(-c3cccnc3)no2)c(Br)c1` to `Cc1ccc(-c2cc(NC(=O)c3ccc(Cl)cc3Cl)n[nH]2)cc1`, the displacement falls from 10.7% to 9.9%.

Compared with `N#C/C(=C\c1ccc(C(=O)O)cc1)C(=O)NCC1CCCO1` (stereo not given), `Cc1ccc(C(=O)N/C(=C/c2ccc(Br)cc2)C(=O)NN)cc1` is lower in displacement: 0% for the first, -31.6% for the second.

Compared with `Fc1ccc(-c2nnn(Cc3c(F)cccc3Cl)n2)cc1`, `COc1ccc(C2CC(c3ccc(F)cc3)=NN2c2cccc(F)c2)cc1OC` (stereo not given) is higher in displacement: -6.4% for the first, -6.2% for the second.

Going from `Cc1cccc(NC(=O)C2C(C(=O)O)C3C=CC2C32CC2)c1` (stereo not given) to `CCOc1ccc(C(=O)Nc2cccc(C(C)=O)c2)cc1`, the displacement rises from -1.1% to 9%.

Going from `COc1cc(NS(=O)(=O)c2ccc(C)cc2)cc(OC)c1O` to `COc1cc(/C=C(\C#N)c2ccc([N+](=O)[O-])cc2)c(OC)cc1Br`, the displacement rises from 13.5% to 14.7%.

Going from `NC(=O)COc1ccc(/C=N/NS(=O)(=O)c2ccccc2)cc1` to `Cc1ccc(/C=C2\SC(=S)N(CCc3ccccc3)C2=O)cc1`, the displacement rises from 0.2% to 17%.

Going from `COc1ccc(/C=C(\C#N)c2ccc([N+](=O)[O-])cc2)c(OC)c1` to `COc1ccc(OC)c(/C=C(\C#N)c2ccc([N+](=O)[O-])cc2)c1`, the displacement falls from 110% to 4%.

First: CC(C)CN1C(=O)/C(=C/c2ccccc2F)SC1=S
Second: COc1ccc(/C=C2/SC(=S)N(Cc3ccccc3)C2=O)cc1OC
The displacement of the first is lower: 10.4% for the first, 16.1% for the second.

Going from `COc1ccc(NC(=O)CSCCc2ccccn2)c([N+](=O)[O-])c1` to `COc1ccc(C2=NN(C(=O)CCC(=O)O)C(c3ccccc3F)C2)cc1` (stereo not given), the displacement rises from 10.5% to 12.3%.

Going from `NS(=O)(=O)c1cccc(NC(=O)c2cc(I)ccc2Cl)c1` to `CC(C)COc1ccc(C(=O)Nc2ccc(Cl)cc2)cc1`, the displacement rises from -1.9% to 13.1%.

Going from `COc1ccc(CCN2C(=O)/C(=C\c3ccc(C(C)C)cc3)SC2=S)cc1OC` to `COc1ccc(/C=C2/SC(=S)N(CCc3ccccc3)C2=O)cc1OC`, the displacement rises from -0.4% to 105%.

Going from `O=C(CCN1C(=O)/C(=C/c2ccc(F)cc2)SC1=S)Nc1cc([N+](=O)[O-])ccc1O` to `O=C(CCCN1C(=O)/C(=C\c2ccc(F)cc2)SC1=S)Nc1cc([N+](=O)[O-])ccc1O`, the displacement rises from 25.6% to 114%.

Compared with `COc1ccc(/C=C2\SC(=S)N(CC(=O)Nc3ncc(Cc4cccc([N+](=O)[O-])c4)s3)C2=O)cc1OC`, `COc1ccc(/C=C2\SC(=S)N(CCCC(=O)Nc3ncc(Cc4cccc([N+](=O)[O-])c4)s3)C2=O)cc1OC` is higher in displacement: 9.7% for the first, 59% for the second.

Compared with `CCCCN1C(=O)/C(=C\c2ccc(N(CC)CC)cc2)SC1=S`, `CCN(CC)c1ccc(/C=C2\SC(=S)N(CCc3ccccc3)C2=O)cc1` is higher in displacement: -18.9% for the first, 86% for the second.

Going from `O=C(CN1C(=O)/C(=C/c2ccc(Br)cc2)SC1=S)Nc1ncc(Cc2cccc([N+](=O)[O-])c2)s1` to `O=C(CCCN1C(=O)/C(=C\c2ccc(F)cc2)SC1=S)Nc1ccccc1O`, the displacement falls from 17.9% to -12.5%.

First: COC1C(C)=C(c2ccccc2F)C(=O)N1Cc1ccccc1 (stereo not given)
Second: COc1ccc(/C=C2\SC(=NCc3ccccc3)N(Cc3ccccc3)C2=O)cc1OC
The displacement of the first is higher: 14.3% for the first, 7.1% for the second.

First: CC1=C(C(=O)Nc2ccc(C)cc2)C(c2ccc(F)cc2)NC(=S)N1 (stereo not given)
Second: COc1ccc(C2CC(c3ccc(F)cc3)=NN2c2ccccc2)cc1OC (stereo not given)
The displacement of the first is lower: -4.5% for the first, 64.4% for the second.

Going from `C/C(O)=C/c1nc2ccc([N+](=O)[O-])cc2nc1/C=C(/C)O` to `NC1=NC(=O)/C(=C/c2ccc(-c3ccc([N+](=O)[O-])cc3Br)o2)S1`, the displacement falls from 17.3% to -5.3%.

First: OC(COCc1ccc2c(c1)OCO2)CN1CCC(Cc2ccccc2)CC1 (stereo not given)
Second: O=C(Oc1ccccc1C(=S)N1CCOCC1)c1cccc([N+](=O)[O-])c1
The displacement of the first is lower: 0.1% for the first, 10.7% for the second.

Going from `O=C(O)CCCCCN1C(=O)C(=O)/C(=C(/O)c2ccccc2)C1c1ccc([N+](=O)[O-])cc1` (stereo not given) to `COc1ccc(/C=C2\SC(=NCc3ccccc3)N(Cc3ccccc3)C2=O)cc1C(=O)O`, the displacement rises from -3.9% to 78%.

Going from `O=C1c2c(Cl)ccc(Cl)c2C(=O)N1c1ccccc1O` to `CCN(CC)c1ccc(/C=C2/C(=O)NN(c3cccc(Cl)c3)C2=O)c(O)c1`, the displacement falls from 9.8% to 1.9%.

First: C(#Cc1ccccc1)CN1CCOCC1
Second: O=c1[nH]c2ccc(Cl)cc2c(-c2ccccc2)c1N1CCOCC1
The displacement of the first is higher: 2.4% for the first, -27.7% for the second.

First: CSC(=O)NC1(Cc2ccc(O)cc2)CCCCC1
Second: CC(=O)Nc1ccc(S(=O)(=O)NC(=O)C23CC4CC(CC(C4)C2)C3)cc1
The displacement of the first is lower: -4.1% for the first, 0.8% for the second.

Going from `CCN(CC)CCC(=O)c1ccc2c(c1)OCO2` to `CCN(CC)c1ccc(/C=C2/C(=O)NN(c3ccc(C)cc3)C2=O)c(O)c1`, the displacement rises from -5.3% to 23.1%.

First: COC(=O)C(C)Oc1cc2oc(=O)cc(-c3ccccc3)c2cc1Cl (stereo not given)
Second: COc1cc(/C=C2\SC(=NCc3ccccc3)N(Cc3ccccc3)C2=O)cc(Br)c1O
The displacement of the first is higher: 10.3% for the first, -5.7% for the second.

Compared with `CCN(CC)c1ccc(/C=C2/C(=O)NN(c3ccc(C)c(Cl)c3)C2=O)c(O)c1`, `COc1cc(OC)c([N+](=O)[O-])cc1/C=C1/C(=O)NC(=O)N(c2ccc(Br)cc2)C1=O` is lower in displacement: 59.2% for the first, 8.8% for the second.

Compared with `CC(=O)C12CCCCC1CC1C3CC(C)[C@@]4(O)CC(O)CCC4(C)C3CCC12C` (stereo not given in full), `COc1cc(C2C3=C(CC(C)(C)CC3=O)OC3=C2C(=O)CC(C)(C)C3)cc(OC)c1OC(C)=O` is lower in displacement: 0% for the first, -1.3% for the second.

First: COc1ccc(C2=NN(c3ccccc3)C(c3ccccc3F)C2)cc1 (stereo not given)
Second: COc1ccccc1C1CC(c2ccc(F)cc2)=NN1c1ccccc1 (stereo not given)
The displacement of the first is higher: 53.9% for the first, 5.4% for the second.

Compared with `COc1ccc(Cl)cc1N=CC1=C(O)CC(C)(C)CC1=O`, `C=CCOc1ccc(Cl)cc1/C=C1/C(=N)N2N=C(CCC)SC2=NC1=O` is lower in displacement: 3.1% for the first, -25.3% for the second.

First: CCOc1cc(C(=S)N2CCOCC2)ccc1OC(=O)c1cccc([N+](=O)[O-])c1
Second: CCC1=NN2C(=N)/C(=C/c3ccc(-c4ccc([N+](=O)[O-])cc4Br)o3)C(=O)N=C2S1
The displacement of the first is higher: 8.7% for the first, 4% for the second.

First: CCC1=NN2C(=N)/C(=C/c3ccc(-c4ccc([N+](=O)[O-])cc4C)o3)C(=O)N=C2S1
Second: CCCC1=NN2C(=N)/C(=C/c3ccc(-c4ccc([N+](=O)[O-])cc4C)o3)C(=O)N=C2S1
The displacement of the first is lower: 14% for the first, 140% for the second.

Going from `CCC1=NN2C(=N)/C(=C/c3ccc(-c4ccc([N+](=O)[O-])cc4Cl)o3)C(=O)N=C2S1` to `CCCC1=NN2C(=N)/C(=C/c3ccc(-c4ccc([N+](=O)[O-])cc4Br)o3)C(=O)N=C2S1`, the displacement rises from 15.1% to 129%.

Compared with `CCC1=NN2C(=N)/C(=C/c3ccc(-c4ccccc4[N+](=O)[O-])o3)C(=O)N=C2S1`, `CCCC1=NN2C(=N)/C(=C/c3ccc(-c4ccc(Cl)cc4Cl)o3)C(=O)N=C2S1` is higher in displacement: 1.5% for the first, 74.7% for the second.
